# Reference: ChEMBL document CHEMBL1961873, “Compounds: GSK PKIS; Assays: Nanosyn kinase panel” (2012)
# Assays:
# [1] = molecular target: T1, Serine/threonine-protein kinase Nek9 (Homo sapiens) (UniProt Q8TD19); conditions: at 1 µM;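 note: each value is a mean percent inhibition of NEK9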
# T1 sequence (whole entry): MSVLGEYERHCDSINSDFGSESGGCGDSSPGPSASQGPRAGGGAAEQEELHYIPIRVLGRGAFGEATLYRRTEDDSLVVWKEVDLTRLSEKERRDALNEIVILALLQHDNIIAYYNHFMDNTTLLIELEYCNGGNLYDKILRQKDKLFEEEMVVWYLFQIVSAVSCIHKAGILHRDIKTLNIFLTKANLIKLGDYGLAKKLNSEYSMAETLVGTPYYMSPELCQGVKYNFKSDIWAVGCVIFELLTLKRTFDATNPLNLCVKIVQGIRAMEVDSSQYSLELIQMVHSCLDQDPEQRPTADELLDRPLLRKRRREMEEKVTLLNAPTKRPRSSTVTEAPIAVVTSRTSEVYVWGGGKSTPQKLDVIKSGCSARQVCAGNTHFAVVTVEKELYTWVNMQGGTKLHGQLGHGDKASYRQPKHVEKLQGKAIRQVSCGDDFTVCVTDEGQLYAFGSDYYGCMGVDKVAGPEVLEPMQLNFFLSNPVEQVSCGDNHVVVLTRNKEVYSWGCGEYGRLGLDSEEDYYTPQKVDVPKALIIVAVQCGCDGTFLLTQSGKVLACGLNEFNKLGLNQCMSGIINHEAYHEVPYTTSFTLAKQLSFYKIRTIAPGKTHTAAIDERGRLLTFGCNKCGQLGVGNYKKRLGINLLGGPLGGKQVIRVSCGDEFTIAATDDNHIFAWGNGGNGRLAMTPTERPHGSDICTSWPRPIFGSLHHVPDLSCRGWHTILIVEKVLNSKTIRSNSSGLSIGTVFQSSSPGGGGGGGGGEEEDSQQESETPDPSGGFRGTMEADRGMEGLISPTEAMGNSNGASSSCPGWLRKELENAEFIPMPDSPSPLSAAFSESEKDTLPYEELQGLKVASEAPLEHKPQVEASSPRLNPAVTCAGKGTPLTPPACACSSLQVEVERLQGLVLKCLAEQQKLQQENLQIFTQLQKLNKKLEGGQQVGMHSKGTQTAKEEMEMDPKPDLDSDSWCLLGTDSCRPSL
# [2] = molecular target: Serine/threonine-protein kinase PLK1 (Homo sapiens) (UniProt P53350); conditions: at 0.1 µM
# Serine/threonine-protein kinase PLK1 (Homo sapiens), sequence (P53350 whole entry): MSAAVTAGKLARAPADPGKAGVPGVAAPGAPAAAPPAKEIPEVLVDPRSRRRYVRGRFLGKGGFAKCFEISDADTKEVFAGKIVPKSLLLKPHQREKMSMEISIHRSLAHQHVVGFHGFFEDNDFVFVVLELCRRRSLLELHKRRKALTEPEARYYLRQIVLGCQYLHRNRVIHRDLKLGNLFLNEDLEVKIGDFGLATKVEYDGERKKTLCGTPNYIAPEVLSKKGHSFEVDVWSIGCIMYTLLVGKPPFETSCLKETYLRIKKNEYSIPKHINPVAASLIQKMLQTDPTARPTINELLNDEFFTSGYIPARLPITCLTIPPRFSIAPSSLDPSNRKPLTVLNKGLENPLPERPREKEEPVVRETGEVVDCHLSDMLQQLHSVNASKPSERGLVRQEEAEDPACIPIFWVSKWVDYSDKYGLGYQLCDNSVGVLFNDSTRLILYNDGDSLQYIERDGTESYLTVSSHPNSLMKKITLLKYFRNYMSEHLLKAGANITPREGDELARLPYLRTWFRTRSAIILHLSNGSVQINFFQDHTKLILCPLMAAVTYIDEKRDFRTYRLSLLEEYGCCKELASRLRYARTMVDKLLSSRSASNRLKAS
# [3] = molecular target: Serine/threonine-protein kinase PLK1 (Homo sapiens) (UniProt P53350); conditions: at 1 µM
# [4] = molecular target: T2, Dual specificity protein kinase TTK (Homo sapiens) (UniProt P33981); conditions: at 0.1 µM
# T2 sequence (whole entry): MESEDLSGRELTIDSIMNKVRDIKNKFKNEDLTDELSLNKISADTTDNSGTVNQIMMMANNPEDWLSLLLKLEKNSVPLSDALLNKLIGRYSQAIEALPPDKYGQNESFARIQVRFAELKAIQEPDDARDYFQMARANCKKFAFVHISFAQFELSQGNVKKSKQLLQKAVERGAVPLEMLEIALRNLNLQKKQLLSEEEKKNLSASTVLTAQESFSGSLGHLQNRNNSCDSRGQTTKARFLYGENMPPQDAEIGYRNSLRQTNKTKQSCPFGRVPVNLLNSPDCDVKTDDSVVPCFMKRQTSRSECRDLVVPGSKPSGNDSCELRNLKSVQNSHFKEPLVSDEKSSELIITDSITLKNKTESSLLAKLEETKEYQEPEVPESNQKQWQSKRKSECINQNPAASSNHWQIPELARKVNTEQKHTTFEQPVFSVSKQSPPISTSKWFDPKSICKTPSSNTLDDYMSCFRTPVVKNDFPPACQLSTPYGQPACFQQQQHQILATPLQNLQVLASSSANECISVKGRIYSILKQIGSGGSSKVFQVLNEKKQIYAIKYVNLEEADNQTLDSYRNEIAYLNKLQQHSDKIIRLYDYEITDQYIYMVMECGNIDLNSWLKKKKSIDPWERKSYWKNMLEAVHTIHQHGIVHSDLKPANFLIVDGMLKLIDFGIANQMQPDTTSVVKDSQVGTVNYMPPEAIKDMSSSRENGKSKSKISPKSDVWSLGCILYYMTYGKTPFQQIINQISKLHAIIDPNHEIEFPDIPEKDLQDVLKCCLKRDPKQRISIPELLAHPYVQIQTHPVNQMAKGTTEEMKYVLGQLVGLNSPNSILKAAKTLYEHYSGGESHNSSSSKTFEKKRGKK
# [5] = system: T3, Receptor-type tyrosine-protein kinase FLT3 (Homo sapiens), P36888 [D835Y]; conditions: at 1 µM
# T3 sequence (whole entry): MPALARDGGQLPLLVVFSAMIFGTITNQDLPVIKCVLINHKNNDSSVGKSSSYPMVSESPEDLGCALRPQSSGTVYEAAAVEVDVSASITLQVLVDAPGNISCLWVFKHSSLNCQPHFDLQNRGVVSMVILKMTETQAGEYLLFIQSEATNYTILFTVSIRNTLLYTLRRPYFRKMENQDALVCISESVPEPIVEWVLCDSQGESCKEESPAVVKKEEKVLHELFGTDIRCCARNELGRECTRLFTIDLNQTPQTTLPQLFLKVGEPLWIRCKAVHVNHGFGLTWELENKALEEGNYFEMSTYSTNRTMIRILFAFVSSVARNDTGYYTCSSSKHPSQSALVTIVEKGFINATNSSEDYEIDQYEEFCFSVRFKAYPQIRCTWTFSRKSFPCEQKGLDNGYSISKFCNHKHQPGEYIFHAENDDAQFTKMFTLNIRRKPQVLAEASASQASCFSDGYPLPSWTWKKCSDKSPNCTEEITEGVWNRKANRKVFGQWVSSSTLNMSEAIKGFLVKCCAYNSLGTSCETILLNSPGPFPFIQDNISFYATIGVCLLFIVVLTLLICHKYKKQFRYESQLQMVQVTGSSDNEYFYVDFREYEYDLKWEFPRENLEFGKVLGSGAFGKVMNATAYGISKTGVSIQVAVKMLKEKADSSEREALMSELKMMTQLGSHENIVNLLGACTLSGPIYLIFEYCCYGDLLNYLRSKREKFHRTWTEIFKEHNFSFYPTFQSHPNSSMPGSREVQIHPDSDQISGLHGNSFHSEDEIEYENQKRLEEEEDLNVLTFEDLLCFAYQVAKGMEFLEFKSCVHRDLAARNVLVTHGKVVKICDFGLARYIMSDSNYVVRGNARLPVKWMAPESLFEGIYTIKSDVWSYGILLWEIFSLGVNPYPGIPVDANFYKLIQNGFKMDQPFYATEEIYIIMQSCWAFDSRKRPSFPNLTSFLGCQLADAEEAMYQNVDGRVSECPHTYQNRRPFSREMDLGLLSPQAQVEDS
# [6] = molecular target: Vascular endothelial growth factor receptor 3 (Homo sapiens) (UniProt P35916); conditions: at 0.1 µM
# [7] = molecular target: Vascular endothelial growth factor receptor 3 (Homo sapiens) (UniProt P35916); conditions: at 1 µM
# [8] = molecular target: Macrophage colony-stimulating factor 1 receptor (Homo sapiens) (UniProt P07333); conditions: at 0.1 µM
# Macrophage colony-stimulating factor 1 receptor (Homo sapiens), sequence (P07333 whole entry): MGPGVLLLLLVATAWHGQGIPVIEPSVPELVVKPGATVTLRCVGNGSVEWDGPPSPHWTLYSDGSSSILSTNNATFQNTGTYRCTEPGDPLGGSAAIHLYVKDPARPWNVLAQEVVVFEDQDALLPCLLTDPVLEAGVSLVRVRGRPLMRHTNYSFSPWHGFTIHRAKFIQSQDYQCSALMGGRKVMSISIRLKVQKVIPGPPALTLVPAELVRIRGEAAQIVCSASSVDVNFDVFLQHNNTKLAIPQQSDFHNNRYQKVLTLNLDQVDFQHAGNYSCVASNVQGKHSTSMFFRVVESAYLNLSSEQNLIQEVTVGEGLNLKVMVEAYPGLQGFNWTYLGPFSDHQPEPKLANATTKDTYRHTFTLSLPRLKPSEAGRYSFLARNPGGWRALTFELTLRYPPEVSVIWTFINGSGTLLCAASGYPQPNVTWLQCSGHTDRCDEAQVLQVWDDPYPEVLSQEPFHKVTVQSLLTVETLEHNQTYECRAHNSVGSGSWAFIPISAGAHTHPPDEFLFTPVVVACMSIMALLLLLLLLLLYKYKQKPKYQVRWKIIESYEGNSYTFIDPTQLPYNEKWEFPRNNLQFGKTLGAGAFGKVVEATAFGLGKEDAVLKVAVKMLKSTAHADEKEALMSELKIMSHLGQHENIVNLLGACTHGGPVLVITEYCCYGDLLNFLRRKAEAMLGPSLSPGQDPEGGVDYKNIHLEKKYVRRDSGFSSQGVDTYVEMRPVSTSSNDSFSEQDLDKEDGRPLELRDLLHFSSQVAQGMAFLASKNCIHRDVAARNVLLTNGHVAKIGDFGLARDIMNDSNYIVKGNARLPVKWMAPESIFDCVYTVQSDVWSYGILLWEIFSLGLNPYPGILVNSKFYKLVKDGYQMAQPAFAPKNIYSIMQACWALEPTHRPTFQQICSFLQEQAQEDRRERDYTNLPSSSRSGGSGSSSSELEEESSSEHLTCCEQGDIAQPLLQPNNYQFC
# [9] = molecular target: Macrophage colony-stimulating factor 1 receptor (Homo sapiens) (UniProt P07333); conditions: at 1 µM
# [10] = molecular target: Tyrosine-protein kinase Fyn (Homo sapiens) (UniProt P06241); conditions: at 0.1 µM
# [11] = molecular target: Tyrosine-protein kinase Fyn (Homo sapiens) (UniProt P06241); conditions: at 1 µM
# [12] = molecular target: Tyrosine-protein kinase HCK (Homo sapiens) (UniProt P08631); conditions: at 0.1 µM
# Tyrosine-protein kinase HCK (Homo sapiens), sequence (P08631 2-526 limits assumed): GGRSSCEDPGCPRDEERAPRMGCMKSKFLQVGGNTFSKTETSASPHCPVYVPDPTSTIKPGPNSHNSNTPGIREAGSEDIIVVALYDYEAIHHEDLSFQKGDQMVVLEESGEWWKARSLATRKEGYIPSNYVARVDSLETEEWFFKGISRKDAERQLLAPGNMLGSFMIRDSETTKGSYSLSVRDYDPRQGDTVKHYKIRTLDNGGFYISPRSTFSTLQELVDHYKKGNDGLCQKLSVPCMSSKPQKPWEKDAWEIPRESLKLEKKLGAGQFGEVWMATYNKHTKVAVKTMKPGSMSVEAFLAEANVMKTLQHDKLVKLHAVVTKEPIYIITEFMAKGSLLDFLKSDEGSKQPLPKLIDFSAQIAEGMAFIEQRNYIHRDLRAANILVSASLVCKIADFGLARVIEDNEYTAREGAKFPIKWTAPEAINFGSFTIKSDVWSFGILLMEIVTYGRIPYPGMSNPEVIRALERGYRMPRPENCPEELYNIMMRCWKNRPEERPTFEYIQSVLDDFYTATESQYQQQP
# [13] = molecular target: Tyrosine-protein kinase HCK (Homo sapiens) (UniProt P08631); conditions: at 1 µM
# [14] = molecular target: Insulin-like growth factor 1 receptor (Homo sapiens) (UniProt P08069); conditions: at 0.1 µM
# Insulin-like growth factor 1 receptor (Homo sapiens), sequence (P08069 31-736 limits assumed): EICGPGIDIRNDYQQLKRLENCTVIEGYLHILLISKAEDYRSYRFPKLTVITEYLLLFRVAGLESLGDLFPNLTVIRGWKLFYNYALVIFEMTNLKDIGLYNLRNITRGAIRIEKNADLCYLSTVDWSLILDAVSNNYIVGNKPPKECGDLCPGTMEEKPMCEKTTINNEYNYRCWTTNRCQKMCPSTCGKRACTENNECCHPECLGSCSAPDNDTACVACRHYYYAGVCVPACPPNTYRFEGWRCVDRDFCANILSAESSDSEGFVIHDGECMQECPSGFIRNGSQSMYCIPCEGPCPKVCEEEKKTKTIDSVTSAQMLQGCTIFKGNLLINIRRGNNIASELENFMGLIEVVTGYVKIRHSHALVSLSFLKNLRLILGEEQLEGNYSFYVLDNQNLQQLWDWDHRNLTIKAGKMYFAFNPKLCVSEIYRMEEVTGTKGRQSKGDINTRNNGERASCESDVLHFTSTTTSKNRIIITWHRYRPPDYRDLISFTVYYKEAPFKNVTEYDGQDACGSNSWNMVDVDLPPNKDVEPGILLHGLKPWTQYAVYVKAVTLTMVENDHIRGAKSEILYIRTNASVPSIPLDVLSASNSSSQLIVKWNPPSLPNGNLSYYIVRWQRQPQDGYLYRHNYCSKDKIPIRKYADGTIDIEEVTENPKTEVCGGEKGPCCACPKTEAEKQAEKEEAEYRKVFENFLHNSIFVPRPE
# Insulin-like growth factor 1 receptor (Homo sapiens), sequence (P08069 741-1367 limits assumed): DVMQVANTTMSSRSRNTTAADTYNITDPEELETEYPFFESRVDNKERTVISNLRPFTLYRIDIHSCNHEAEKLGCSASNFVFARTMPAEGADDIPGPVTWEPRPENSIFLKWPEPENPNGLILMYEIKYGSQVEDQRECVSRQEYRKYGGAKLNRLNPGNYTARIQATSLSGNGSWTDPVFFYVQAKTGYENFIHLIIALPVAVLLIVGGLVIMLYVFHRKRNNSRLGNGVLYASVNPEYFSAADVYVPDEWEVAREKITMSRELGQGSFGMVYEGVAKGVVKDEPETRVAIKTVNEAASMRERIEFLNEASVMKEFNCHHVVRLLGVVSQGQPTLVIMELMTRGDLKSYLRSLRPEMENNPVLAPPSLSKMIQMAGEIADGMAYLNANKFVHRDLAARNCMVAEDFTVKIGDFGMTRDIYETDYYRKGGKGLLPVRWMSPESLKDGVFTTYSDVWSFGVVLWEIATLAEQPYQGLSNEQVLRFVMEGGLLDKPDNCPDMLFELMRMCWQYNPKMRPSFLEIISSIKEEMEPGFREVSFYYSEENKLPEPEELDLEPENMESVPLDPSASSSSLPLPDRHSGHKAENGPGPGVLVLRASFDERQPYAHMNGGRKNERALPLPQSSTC
# [15] = molecular target: Insulin-like growth factor 1 receptor (Homo sapiens) (UniProt P08069); conditions: at 1 µM
# [16] = molecular target: Insulin receptor (Homo sapiens) (UniProt P06213); conditions: at 0.1 µM
# [17] = molecular target: Insulin receptor (Homo sapiens) (UniProt P06213); conditions: at 1 µM
# [18] = molecular target: Insulin receptor-related protein (Homo sapiens) (UniProt P14616); conditions: at 0.1 µM
# Insulin receptor-related protein (Homo sapiens), sequence (P14616 27-742 limits assumed): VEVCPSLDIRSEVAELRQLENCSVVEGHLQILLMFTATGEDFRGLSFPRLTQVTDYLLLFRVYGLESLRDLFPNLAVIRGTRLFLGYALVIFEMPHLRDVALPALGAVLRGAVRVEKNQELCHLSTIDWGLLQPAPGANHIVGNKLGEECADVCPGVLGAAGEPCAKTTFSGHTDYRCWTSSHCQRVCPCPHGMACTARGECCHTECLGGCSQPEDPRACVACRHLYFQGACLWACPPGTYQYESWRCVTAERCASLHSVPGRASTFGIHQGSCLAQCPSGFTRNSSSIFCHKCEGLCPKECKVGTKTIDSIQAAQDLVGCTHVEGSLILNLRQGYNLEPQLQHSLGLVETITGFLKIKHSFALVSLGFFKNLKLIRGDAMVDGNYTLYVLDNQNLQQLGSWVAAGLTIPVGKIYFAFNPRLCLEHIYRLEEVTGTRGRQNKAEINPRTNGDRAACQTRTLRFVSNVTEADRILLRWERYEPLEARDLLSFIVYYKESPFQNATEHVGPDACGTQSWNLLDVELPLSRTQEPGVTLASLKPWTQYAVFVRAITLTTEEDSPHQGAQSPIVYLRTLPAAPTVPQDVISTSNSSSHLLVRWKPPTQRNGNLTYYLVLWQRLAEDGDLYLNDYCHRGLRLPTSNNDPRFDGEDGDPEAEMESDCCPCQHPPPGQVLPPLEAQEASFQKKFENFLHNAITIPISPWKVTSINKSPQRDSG
# Insulin receptor-related protein (Homo sapiens), sequence (P14616 747-1297 limits assumed): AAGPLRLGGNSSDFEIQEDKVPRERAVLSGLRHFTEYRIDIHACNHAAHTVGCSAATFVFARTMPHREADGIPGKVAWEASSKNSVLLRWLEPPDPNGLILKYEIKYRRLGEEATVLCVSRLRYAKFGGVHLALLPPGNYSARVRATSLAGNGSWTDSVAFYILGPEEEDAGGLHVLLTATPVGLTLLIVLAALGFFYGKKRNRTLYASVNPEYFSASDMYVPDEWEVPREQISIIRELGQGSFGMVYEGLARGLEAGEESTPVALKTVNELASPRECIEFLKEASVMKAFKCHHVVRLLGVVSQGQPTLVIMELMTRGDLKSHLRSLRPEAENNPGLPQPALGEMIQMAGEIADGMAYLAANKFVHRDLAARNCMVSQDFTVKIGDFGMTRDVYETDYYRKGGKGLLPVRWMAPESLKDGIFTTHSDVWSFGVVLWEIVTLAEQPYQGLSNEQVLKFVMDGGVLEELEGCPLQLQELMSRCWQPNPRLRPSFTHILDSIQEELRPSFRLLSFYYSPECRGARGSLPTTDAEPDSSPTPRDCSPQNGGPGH
# [19] = molecular target: Insulin receptor-related protein (Homo sapiens) (UniProt P14616); conditions: at 1 µM
# [20] = molecular target: T4, Tyrosine-protein kinase ITK/TSK (Homo sapiens) (UniProt Q08881); conditions: at 0.1 µM;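 note: mean percent inhibition of ITK from the GSK PKIS screen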
# T4 sequence (whole entry): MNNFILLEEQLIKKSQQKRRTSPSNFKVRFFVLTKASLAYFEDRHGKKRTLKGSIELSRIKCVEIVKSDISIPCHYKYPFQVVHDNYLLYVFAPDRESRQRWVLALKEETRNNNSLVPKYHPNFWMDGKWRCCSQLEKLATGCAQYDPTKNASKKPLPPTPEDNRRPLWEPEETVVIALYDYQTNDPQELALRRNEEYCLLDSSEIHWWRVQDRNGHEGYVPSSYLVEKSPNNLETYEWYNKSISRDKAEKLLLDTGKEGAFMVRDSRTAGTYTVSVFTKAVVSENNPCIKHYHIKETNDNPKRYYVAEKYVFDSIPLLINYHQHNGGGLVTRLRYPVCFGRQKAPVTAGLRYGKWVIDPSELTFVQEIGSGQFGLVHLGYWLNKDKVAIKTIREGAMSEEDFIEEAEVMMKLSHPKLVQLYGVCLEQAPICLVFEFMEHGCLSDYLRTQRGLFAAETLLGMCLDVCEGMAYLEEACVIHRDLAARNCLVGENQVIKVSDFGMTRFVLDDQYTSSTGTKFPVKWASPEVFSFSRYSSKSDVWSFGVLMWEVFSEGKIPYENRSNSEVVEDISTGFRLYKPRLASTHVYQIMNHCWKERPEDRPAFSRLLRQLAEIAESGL
compound,measurement,setting,value
c1ccc(-c2n[nH]cc2-c2ccnc(-c3ccc(OCCn4ccnc4)cc3)c2)nc1,inhibition,[1],2.33%
same,inhibition,[2],1.2%
same,inhibition,[3],2.17%
same,inhibition,[4],3.26%
same,inhibition,[5],5.27%
same,inhibition,[6],5.33%
same,inhibition,[7],16.4%
same,inhibition,[8],2.61%
same,inhibition,[9],11.8%
same,inhibition,[10],2.86%
same,inhibition,[11],7.07%
same,inhibition,[12],1.8%
same,inhibition,[13],9.8%
same,inhibition,[14],6.59%
same,inhibition,[15],2.24%
same,inhibition,[16],2.91%
same,inhibition,[17],2.56%
same,inhibition,[18],-0.75%
same,inhibition,[19],-0.28%
same,inhibition,[20],0.01%
